Measurements taken from PubChem BioAssay AID1159580 (chemical genetic matrix, 2015).
The whole screen tested about 5,500 compounds, of which about 2,000 (36%) were called active. Inconclusive results (about 18%) are left out. No stated cut-off is given here; in the data, active means normalized growth mostly below about 0.91 (no sharp cut-off); inconclusive means no clear call, values can overlap the other calls; inactive means mostly above about 0.92. Some of the results follow.

Assay: chemical genetic growth profiling, strain panel (AID 1159580);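 further: tested at 20 µM; growth read once vehicle control cultures reached saturation at 30 °C; 1 = growth at the plate median or of vehicle wells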
Conditions: growth OD

Measured: normalized growth

Oc1ccc2c3c1OC1[C@@H](O)CC[C@@]4(O)[C@@H](C2)N(CC2CCC2)CC[C@]314 (some centres not stated)
inactive: S. cerevisiae deletion strains, locus YJR075W, strain HOC1, stronger effect = lower value 1.03 | S. cerevisiae deletion strains, locus YKL009W, strain mrt4, stronger effect = lower value 1 | S. cerevisiae deletion strains, locus YKL068W, stronger effect = lower value 1.01 | S. cerevisiae deletion strains, locus YKL085W, strain MDH1 (second series), stronger effect = lower value 1 | S. cerevisiae deletion strains, locus YKL085W, strain MDH1, stronger effect = lower value 1 | S. cerevisiae deletion strains, locus YKL160W, strain elf1, stronger effect = lower value 0.992 | S. cerevisiae deletion strains, locus YKL190W, strain CNB1, stronger effect = lower value 1.01 | S. cerevisiae deletion strains, locus YKR001C, strain vps1, stronger effect = lower value 1.01 | S. cerevisiae deletion strains, locus YKR026C, strain gcn3, stronger effect = lower value 0.952 | S. cerevisiae deletion strains, locus YKR091W, strain srl3, stronger effect = lower value 0.992 | S. cerevisiae deletion strains, locus YLL001W, strain dnm1, stronger effect = lower value 0.978 | S. cerevisiae deletion strains, locus YLL026W, stronger effect = lower value 0.999 | S. cerevisiae deletion strains, locus YLL041C, strain sdh2, stronger effect = lower value 0.993 | S. cerevisiae deletion strains, locus YLR027C, strain aat2, stronger effect = lower value 1 | S. cerevisiae deletion strains, locus YLR039C, strain RIC1, stronger effect = lower value 1.04 | S. cerevisiae deletion strains, locus YLR058C, strain SHM2, stronger effect = lower value 1.02 | S. cerevisiae deletion strains, locus YLR102C, strain apc9, stronger effect = lower value 1.01 | S. cerevisiae deletion strains, locus YLR113W, strain HOG1, stronger effect = lower value 0.971 | S. cerevisiae deletion strains, locus YLR221C, strain rsa3, stronger effect = lower value 1.02 | S. cerevisiae deletion strains, locus YLR258W, strain gsy2, stronger effect = lower value 1.01 | S. cerevisiae deletion strains, locus YLR262C, strain YPT6 (second series), stronger effect = lower value 0.986 | S. cerevisiae deletion strains, locus YLR262C, strain YPT6, stronger effect = lower value 1.01 | S. cerevisiae deletion strains, locus YLR268W, strain sec22, stronger effect = lower value 1.06 | S. cerevisiae deletion strains, locus YLR320W, strain mms22, stronger effect = lower value 1.01 | S. cerevisiae deletion strains, locus YLR330W, strain CHS5, stronger effect = lower value 1.01 | S. cerevisiae deletion strains, locus YLR342W, strain FKS1 (second series), stronger effect = lower value 1.01 | S. cerevisiae deletion strains, locus YLR342W, strain FKS1, stronger effect = lower value 1 | S. cerevisiae deletion strains, locus YLR357W, strain rsc2, stronger effect = lower value 0.967 | S. cerevisiae deletion strains, locus YLR370C, strain arc18, stronger effect = lower value 0.989 | S. cerevisiae deletion strains, locus YLR371W, strain rom2, stronger effect = lower value 1.02 | S. cerevisiae deletion strains, locus YLR384C, strain iki3, stronger effect = lower value 0.991 | S. cerevisiae deletion strains, locus YLR418C, strain cdc73, stronger effect = lower value 1.03 | S. cerevisiae deletion strains, locus YML016C, strain PPZ1, stronger effect = lower value 1.01 | S. cerevisiae deletion strains, locus YML032C, strain rad52, stronger effect = lower value 1.03 | S. cerevisiae deletion strains, locus YML120C, strain ndi1, stronger effect = lower value 1 | S. cerevisiae deletion strains, locus YML124C, strain tub3, stronger effect = lower value 1.01 | S. cerevisiae deletion strains, locus YMR058W, strain fet3, stronger effect = lower value 1.02 | S. cerevisiae deletion strains, locus YMR078C, strain ctf18, stronger effect = lower value 1.02 | S. cerevisiae deletion strains, locus YMR125W, strain sto1, stronger effect = lower value 0.982 | S. cerevisiae deletion strains, locus YMR129W, stronger effect = lower value 1 | S. cerevisiae deletion strains, locus YMR205C, strain PFK2, stronger effect = lower value 0.993 | S. cerevisiae deletion strains, locus YMR223W, strain ubp8, stronger effect = lower value 1.01 | S. cerevisiae deletion strains, locus YMR231W, strain pep5, stronger effect = lower value 1 | S. cerevisiae deletion strains, locus YMR263W, strain SAP30, stronger effect = lower value 1.02 | S. cerevisiae deletion strains, locus YMR307W, strain GAS1, stronger effect = lower value 1.04 | S. cerevisiae deletion strains, locus YNL067W, strain RPL9B, stronger effect = lower value 1.03 | S. cerevisiae deletion strains, locus YNL071W, strain lat1, stronger effect = lower value 1 | S. cerevisiae deletion strains, locus YNL128W, strain TEP1, stronger effect = lower value 1.03 | S. cerevisiae deletion strains, locus YNL153C, strain GIM3, stronger effect = lower value 1.03 | S. cerevisiae deletion strains, locus YNL183C, strain NPR1, stronger effect = lower value 0.914 | S. cerevisiae deletion strains, locus YNL209W, strain ssb2, stronger effect = lower value 1.01 | S. cerevisiae deletion strains, locus YNL233W, strain BNI4, stronger effect = lower value 1.02 | S. cerevisiae deletion strains, locus YNL248C, strain rpa49, stronger effect = lower value 0.92 | S. cerevisiae deletion strains, locus YNL250W, strain rad50, stronger effect = lower value 1.01 | S. cerevisiae deletion strains, locus YNL271C, strain bni1, stronger effect = lower value 1.01 | S. cerevisiae deletion strains, locus YNL298W, strain CLA4, stronger effect = lower value 1.01 | S. cerevisiae deletion strains, locus YNL307C, strain MCK1, stronger effect = lower value 1.01 | S. cerevisiae deletion strains, locus YNL322C, strain KRE1 (second series), stronger effect = lower value 0.999 | S. cerevisiae deletion strains, locus YNL322C, strain KRE1, stronger effect = lower value 1.01 | S. cerevisiae deletion strains, locus YNR049C, strain mso1, stronger effect = lower value 0.988 | S. cerevisiae deletion strains, locus YNR052C, strain pop2, stronger effect = lower value 1.01 | S. cerevisiae deletion strains, locus YOL006C, strain TOP1, stronger effect = lower value 1.04 | S. cerevisiae deletion strains, locus YOL012C, strain htz1 0.773 | S. cerevisiae deletion strains, locus YOL147C, strain pex11, stronger effect = lower value 1.01 | S. cerevisiae deletion strains, locus YOR001W, strain rrp6, stronger effect = lower value 0.997 | S. cerevisiae deletion strains, locus YOR061W, strain CKA2, stronger effect = lower value 1.01 | S. cerevisiae deletion strains, locus YOR069W, strain VPS5, stronger effect = lower value 1.01 | S. cerevisiae deletion strains, locus YOR070C, strain gyp1, stronger effect = lower value 1 | S. cerevisiae deletion strains, locus YOR080W, strain dia2, stronger effect = lower value 0.988 | S. cerevisiae deletion strains, locus YOR083W, strain WHI5, stronger effect = lower value 0.987 | S. cerevisiae deletion strains, locus YOR106W, strain vam3, stronger effect = lower value 0.993 | S. cerevisiae deletion strains, locus YOR136W, strain idh2, stronger effect = lower value 1.02 | S. cerevisiae deletion strains, locus YOR144C, strain elg1, stronger effect = lower value 1.01 | S. cerevisiae deletion strains, locus YOR184W, strain ser1, stronger effect = lower value 1.01 | S. cerevisiae deletion strains, locus YOR231W, strain MKK1, stronger effect = lower value 0.96 | S. cerevisiae deletion strains, locus YOR265W, strain rbl2, stronger effect = lower value 1 | S. cerevisiae deletion strains, locus YOR270C, strain vph1, stronger effect = lower value 0.997 | S. cerevisiae deletion strains, locus YOR290C, strain snf2, stronger effect = lower value 1.02 | S. cerevisiae deletion strains, locus YOR316C, strain cot1, stronger effect = lower value 1.02 | S. cerevisiae deletion strains, locus YPL051W, strain arl3, stronger effect = lower value 1.01 | S. cerevisiae deletion strains, locus YPL055C, strain LGE1, stronger effect = lower value 1.05 | S. cerevisiae deletion strains, locus YPL078C, strain atp4, stronger effect = lower value 0.984 | S. cerevisiae deletion strains, locus YPL106C, strain sse1, stronger effect = lower value 1.01 | S. cerevisiae deletion strains, locus YPL240C, strain hsp82, stronger effect = lower value 0.997 | S. cerevisiae deletion strains, locus YPL241C, strain CIN2, stronger effect = lower value 1.01 | S. cerevisiae deletion strains, locus YPL256C, strain CLN2, stronger effect = lower value 0.972 | S. cerevisiae deletion strains, locus YPR119W, strain clb2, stronger effect = lower value 1.01 | S. cerevisiae deletion strains, locus YPR141C, strain kar3, stronger effect = lower value 1.02 | S. cerevisiae deletion strains, locus YPR163C, strain tif3, stronger effect = lower value 1.01 | S. cerevisiae deletion strains, locus YPR167C, strain met16, stronger effect = lower value 1.02 | S. cerevisiae deletion strains, strain wtn01, stronger effect = lower value 1.02 | S. cerevisiae strains, strain wild type, stronger effect = lower value 1.02
